# Data from publication PMC7819943, “Rice protein-binding microarrays: a tool to detect cis-acting elements near promoter regions in rice”.
# The full ranking holds about 35,000 sequences; the median of “fluorescence intensity (a.u.)” is about 10,000, and the highest 2% start at about 52,000. Only a selection was taken, and the highest values are over-represented in it overall.
# Biological target: T1, OsWOX13 (Oryza sativa, UniProt Q5QMM3 1-267)
# T1 sequence: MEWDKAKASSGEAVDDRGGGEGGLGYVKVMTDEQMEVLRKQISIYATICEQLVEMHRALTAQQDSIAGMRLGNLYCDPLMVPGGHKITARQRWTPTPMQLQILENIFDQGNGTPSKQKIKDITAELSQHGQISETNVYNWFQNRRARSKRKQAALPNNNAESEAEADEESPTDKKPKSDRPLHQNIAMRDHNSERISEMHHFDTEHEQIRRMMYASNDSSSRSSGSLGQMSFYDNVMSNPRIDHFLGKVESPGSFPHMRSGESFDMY
# Assay: protein-binding microarray (RPBM); PBS, 2% BSA, 51.3 ng/ul salmon testes DNA, 50 uM zinc acetate, 200 nM TF, 25 C, 1 h; high values mean tight binding
# Conditions: protein: recombinant; tags: N-terminal polyhistidine and DsRed monomer fusion (pET32a); label: CyDye5-dUTP incorporated in the synthesized complementary strand; 3' TTTTT single-stranded linker to array surface; dsDNA, one strand shown
# How it was run: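 For the binding signal, per-feature fluorescence intensity was read in arbitrary units on an Axon 4000B scanner. Before scanning, a 2% BSA-blocked custom Agilent array made double-stranded with Cy5-dUTP was washed after 1 h at 25 °C with 200 nM protein and 50 µM zinc acetate. The proteins were Ni–NTA-purified transcription factors with N-terminal polyhistidine and DsRed fusions, expressed in E. coli BL21-CodonPlus.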
row,Sequence,binding signal
1,CAGTTATGTGATTGGACTATAAATACGATATATGTTGTGTCGGAGTCACCTAGTGCAG,28700 fluorescence intensity (a.u.)
2,AAATTTTGATTTTAAAACTTAATTGTAAAGTTGACTTTAACGGAGTCACCTAGTGCAG,9040 fluorescence intensity (a.u.)
3,TCTGATTATTAATTATCACTTTATCAGTCTCCAACGTTTACGGAGTCACCTAGTGCAG,40900 fluorescence intensity (a.u.)
4,TTGATTGGGAGGAAGCCAAGAAGAAGTCAAGAACTGCCCACGGAGTCACCTAGTGCAG,31900 fluorescence intensity (a.u.)
5,AACAGCTGATGAGTGATGATTGACAGACATCACACGCGGACGGAGTCACCTAGTGCAG,57600 fluorescence intensity (a.u.)
6,ACTTAATTAACTTGGTTCTTCCTTTAATTTCTAGCTATATCGGAGTCACCTAGTGCAG,50100 fluorescence intensity (a.u.)
7,TAGTGATTTTGTGAAATCTCAAAATATATTGATCCAGCTTCGGAGTCACCTAGTGCAG,5030 fluorescence intensity (a.u.)
8,AGTTAGTGATTATATGATTAATCTATGGTCCAAATTATCTCGGAGTCACCTAGTGCAG,23900 fluorescence intensity (a.u.)
9,GTAAATATTAATGAATTGCTTGTTTATGTTTAAATAAATGCGGAGTCACCTAGTGCAG,4960 fluorescence intensity (a.u.)
10,TACTCTTAGATTGAACAGGCTTCTGGCTCAAAACTTTTGACGGAGTCACCTAGTGCAG,8550 fluorescence intensity (a.u.)
11,TACCTTAATTTATTGATTGCACTCTTGTTCTCACACGGTTCGGAGTCACCTAGTGCAG,53200 fluorescence intensity (a.u.)
12,CGAATTAACTAGATCATATTACTCTTTCATGCAATAAACACGGAGTCACCTAGTGCAG,4320 fluorescence intensity (a.u.)
13,ACAAATTAGCTATTATATTGGCTATAGATGATTTGGAGTACGGAGTCACCTAGTGCAG,42300 fluorescence intensity (a.u.)
14,GTTTGATTGCACATTATGTCCTTGGAGTTCTTCAACATAGCGGAGTCACCTAGTGCAG,55700 fluorescence intensity (a.u.)
15,TCCATTGATTGAGGAATAGTGCCAGCTTTAGATTTGCTCCCGGAGTCACCTAGTGCAG,53400 fluorescence intensity (a.u.)
16,AGATCTGATTGATATTGATCCATCGCCGATCGATTGATCACGGAGTCACCTAGTGCAG,53800 fluorescence intensity (a.u.)
17,TTAATTGATTAATTTCCTTAACCAAATCTTGGCGACTTGACGGAGTCACCTAGTGCAG,61200 fluorescence intensity (a.u.)
18,ACCTTCACTTGATTGCTGGTGGTAGTAGTAGTAGTAGTACCGGAGTCACCTAGTGCAG,21700 fluorescence intensity (a.u.)
19,TTCAATTGATTATGAACTGCTTGTACTCTAATCAATGGTACGGAGTCACCTAGTGCAG,55800 fluorescence intensity (a.u.)
20,GAAAATGACCAAATTATGAAAACATCCAGGCAATGGATCTCGGAGTCACCTAGTGCAG,3240 fluorescence intensity (a.u.)
21,AAGTTTCAAAATTTAAATTTTGACCGCATGCAGCTGATAACGGAGTCACCTAGTGCAG,4610 fluorescence intensity (a.u.)

row,Sequence,binding signal
1,TCTAAATTGTATTTCTATATGGACTCTAGTCTCCTCTTCACGGAGTCACCTAGTGCAG,14000 fluorescence intensity (a.u.)
2,AGTTCCCTCTAATTATAATTATAATGTCCTTGGTTTAGGACGGAGTCACCTAGTGCAG,16200 fluorescence intensity (a.u.)
3,TAATGCTTAATTAATCTCAATATAATCGCGTGCTTTGTTTCGGAGTCACCTAGTGCAG,7810 fluorescence intensity (a.u.)
4,AGGATCAAAATTGCATGATTTTGTATAGTTTAGGGATGAACGGAGTCACCTAGTGCAG,3210 fluorescence intensity (a.u.)
5,GATAAGTAAATTAATTGGAAGAAAGAAATCAGTGGGGAGGCGGAGTCACCTAGTGCAG,13500 fluorescence intensity (a.u.)
6,AGTGATCATTGATCTAAACTACTTGCAGGTGACGCACACGCGGAGTCACCTAGTGCAG,6200 fluorescence intensity (a.u.)
7,CCTGTTAAATTGATCTGCCCTGATTAATTGACCCACCGACCGGAGTCACCTAGTGCAG,38100 fluorescence intensity (a.u.)
8,GTTGAAGGATCTGGATGATTAGACGAGCGATGGATCAGGTCGGAGTCACCTAGTGCAG,3720 fluorescence intensity (a.u.)
9,TCAATCAATCAATTAATTAGTAATTCAAAGTACTAAACACCGGAGTCACCTAGTGCAG,40200 fluorescence intensity (a.u.)
10,AGTTATTGACAGTGACTAATCTACCTAATCCGTAGATTAACGGAGTCACCTAGTGCAG,12500 fluorescence intensity (a.u.)
11,TACTATCAACTCTGTTAAAATTGAAGAATTTTGACTAAAACGGAGTCACCTAGTGCAG,3310 fluorescence intensity (a.u.)
12,TTAATTGATTGAATCACATCCTTCCGGATTGTTTTGATCCCGGAGTCACCTAGTGCAG,40800 fluorescence intensity (a.u.)
13,CCGGTCTCCAAATCTTTATTAATTGCTTCCTCAAAACCCCCGGAGTCACCTAGTGCAG,3980 fluorescence intensity (a.u.)
14,TCCTGTAACAGAATTGGAAAACCCAATCTGGCGACGGCTGCGGAGTCACCTAGTGCAG,9790 fluorescence intensity (a.u.)
15,ATAATTTTGAAATTATTAACATGATATAAATGAGATAGAGCGGAGTCACCTAGTGCAG,16200 fluorescence intensity (a.u.)
16,ACCAAATTAATTTATTAAACATAAAATTGAATATATTTTGCGGAGTCACCTAGTGCAG,46500 fluorescence intensity (a.u.)
17,CCATAATTTTGCAAAGACATCAAACCAAATAAAACCAATGCGGAGTCACCTAGTGCAG,6680 fluorescence intensity (a.u.)
18,CACTGACGGAGAAATTTACCGGTCAATGGCCGTCGTCGGTCGGAGTCACCTAGTGCAG,18000 fluorescence intensity (a.u.)
19,TTCTTGATGGAAATTGAAATTGTGTGTGTGGGATGCAGGACGGAGTCACCTAGTGCAG,46400 fluorescence intensity (a.u.)
20,TCATAACTATTTTAATTGACATACAAACAATGAGGCGGCACGGAGTCACCTAGTGCAG,58300 fluorescence intensity (a.u.)
21,TTAACAGATTCTTCTTAATTAATAAATAAGCTGTCATGATCGGAGTCACCTAGTGCAG,17300 fluorescence intensity (a.u.)
